In PubChem BioAssay (NCI):
Where “and” joins values, the source holds several entries; their conditions need not be identical. Equal values may be shown once. About 83,000 compounds went through this panel and 20% of them were active in at least one assay; those are over-represented in the sample as a whole.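 Single-concentration screen, 48 h exposure, 96-well plates. Endpoint: percent growth. Below 10 = active.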 Some structures have more than one record in an assay (separate samples or runs), and their calls can disagree. Calls of active or inactive are those of the source.

What was measured:
Experiment in all cases: NCI-60 one-dose screen, 48 h (100 = growth as untreated, 0 = no growth, -100 = all killed)
Conditions in all cases: 10 µM unless noted
NCI-H23 lung = test system: NCI-H23 lung
NCI-H226 lung = test system: NCI-H226 lung
NCI-H322M lung = test system: NCI-H322M lung
HOP-62 NSCLC = test system: HOP-62 NSCLC
NCI-H460 lung = test system: NCI-H460 lung
HOP-92 NSCLC = test system: HOP-92 NSCLC
NCI-H522 lung = test system: NCI-H522 lung
A549/ATCC NSCLC = test system: A549/ATCC NSCLC
786-0 renal = test system: 786-0 renal
COLO 205 colon = test system: COLO 205 colon

Measured: growth

CN(C)c1ccc(C(Cc2ccc3ccccc3n2)Cc2ccc3ccccc3n2)cc1
-4.12% (active) and 50.7% (inactive): HOP-92 NSCLC
inactive: NCI-H23 lung 38.6% and 65.5% | NCI-H226 lung 61.4% and 71.9% | NCI-H322M lung 66.9% and 86% | HOP-62 NSCLC 70.9% and 84.4% | NCI-H460 lung 26.5% and 73.7% | NCI-H522 lung 45.3% and 90.3% | A549/ATCC NSCLC 45% and 91.1% | 786-0 renal 31.4% and 90.9% | COLO 205 colon 43.5%

CCOC(=O)Nc1ccc2c(c1)/C(=N\NC(N)=S)c1ccccc1-2
inactive: NCI-H23 lung 44.3% and 62.6% | NCI-H226 lung 76% and 81.1% | NCI-H322M lung 83.8% and 94.9% | HOP-62 NSCLC 74.7% and 77.6% | NCI-H460 lung 52% and 58.4% | HOP-92 NSCLC 71.1% | NCI-H522 lung 76.9% | A549/ATCC NSCLC 60% and 57.6% | 786-0 renal 28% and 53.7% | COLO 205 colon 63.3% and 88.3%

CC(=O)Nc1ccc(O)cc1
inactive: NCI-H23 lung 99.3% and 112% and 102% | NCI-H226 lung 92.9% and 106% and 112% | NCI-H322M lung 108% and 111% and 102% | HOP-62 NSCLC 111% and 106% and 104% | NCI-H460 lung 109% and 105% and 108% | HOP-92 NSCLC 80.3% and 120% | NCI-H522 lung 94.3% and 47% | A549/ATCC NSCLC 96.9% and 122% and 108% | 786-0 renal 99.5% and 106% and 103% | COLO 205 colon 105% and 116% and 101%

Fc1ccccc1Nc1n[nH]c(=S)s1
inactive: NCI-H23 lung 108% | NCI-H226 lung 107% | NCI-H322M lung 128% | HOP-62 NSCLC 108% | NCI-H460 lung 109% | HOP-92 NSCLC 100% | NCI-H522 lung 108% | A549/ATCC NSCLC 101% | 786-0 renal 101% | COLO 205 colon 108%

OC1CCC(Oc2cccc3cnc(Nc4ccc5nc[nH]c5c4)nc23)CC1 (stereo not given)
9.66% (active) and 31.6% (inactive): NCI-H226 lung
-21.9% (active) and 54% (inactive): NCI-H522 lung
inactive: NCI-H322M lung 12.2% and 50.6% | HOP-92 NSCLC 14.2% and 40.3% | 786-0 renal 15.5% and 38.8%
-30.1% (active) and 34.8% (inactive): COLO 205 colon
-21.5% (active) and 25.5% (inactive): NCI-H23 lung
active: HOP-62 NSCLC -24.5% and 5.23%
-9.62% (active) and 28.9% (inactive): A549/ATCC NSCLC
4.89% (active) and 25.8% (inactive): NCI-H460 lung

O=C(N/N=C/c1ccc2c(c1)OCO2)c1ccncc1
inactive: NCI-H23 lung 99% and 101% | NCI-H226 lung 108% and 93.3% | NCI-H322M lung 114% and 94.6% | HOP-62 NSCLC 99.5% and 108% | NCI-H460 lung 101% and 111% | HOP-92 NSCLC 106% and 70.1% | NCI-H522 lung 77.8% and 96.3% | A549/ATCC NSCLC 108% and 109% | 786-0 renal 109% and 101% | COLO 205 colon 101% and 110%

OC(COc1cccc2ccccc12)CN1CCN(c2ccc(Cl)cc2)CC1 (stereo not given)
inactive: NCI-H23 lung 84.6% and 86.5% | NCI-H226 lung 92.4% and 111% | NCI-H322M lung 90% and 102% | HOP-62 NSCLC 96.5% and 77.3% | NCI-H460 lung 49% and 95% | HOP-92 NSCLC 75.1% and 77% | NCI-H522 lung 109% and 85.7% | A549/ATCC NSCLC 71.9% and 88.3% | 786-0 renal 80.9% and 89.7% | COLO 205 colon 121%

O=C(Oc1cccc(OC(=O)c2ccccc2)c1)c1ccccc1
inactive: NCI-H23 lung 94.6% and 106% | NCI-H226 lung 102% and 100% | NCI-H322M lung 101% and 97.8% | HOP-62 NSCLC 90.5% and 90% | NCI-H460 lung 107% and 94.2% | HOP-92 NSCLC 73.7% and 88.5% | NCI-H522 lung 108% | A549/ATCC NSCLC 57.7% and 98.9% | 786-0 renal 90% and 95.8% | COLO 205 colon 101% and 104%

Cc1n[nH]c(=O)n(/N=C\c2c[nH]c3ccccc23)c1=O
inactive: NCI-H23 lung 102% | NCI-H226 lung 103% | NCI-H322M lung 94.2% | HOP-62 NSCLC 96.1% | NCI-H460 lung 107% | HOP-92 NSCLC 84.2% | NCI-H522 lung 94.1% | A549/ATCC NSCLC 93.1% | 786-0 renal 123% | COLO 205 colon 104%

O=C(N/N=C/c1cccc2ccccc12)C1CC1
inactive: NCI-H23 lung 104% and 89.3% | NCI-H226 lung 104% and 92.2% | NCI-H322M lung 98.1% and 101% | HOP-62 NSCLC 104% and 116% | NCI-H460 lung 113% and 104% | HOP-92 NSCLC 97.8% and 95.1% | NCI-H522 lung 98.8% and 103% | A549/ATCC NSCLC 100% and 89.2% | 786-0 renal 99.9% and 99% | COLO 205 colon 112% and 117%

O=c1c2ccccc2nc2n1Cc1nc3ccccc3c(=O)n1C2
inactive: NCI-H23 lung 92.2% and 100% | NCI-H226 lung 89.5% and 97.8% | NCI-H322M lung 97.8% and 102% | HOP-62 NSCLC 114% and 105% | NCI-H460 lung 95.1% and 101% | HOP-92 NSCLC 95.3% and 114% | NCI-H522 lung 89.9% and 93.3% | A549/ATCC NSCLC 102% and 100% | 786-0 renal 103% and 104% | COLO 205 colon 111% and 130%

COc1ccc(Cn2c(NCCN=C(N)N)nc(=O)n(Cc3ccc(F)cc3)c2=O)cc1
inactive: NCI-H23 lung 102% and 89.5% | NCI-H226 lung 97.3% and 95.3% | NCI-H322M lung 83% and 90.7% | HOP-62 NSCLC 71.6% and 85.7% | NCI-H460 lung 106% and 104% | HOP-92 NSCLC 82.8% | NCI-H522 lung 90.2% and 97.2% | A549/ATCC NSCLC 108% and 107% | 786-0 renal 98.5% and 103% | COLO 205 colon 105% and 97.8%

Clc1ccc(SSc2ccc(Cl)cc2)cc1
inactive: NCI-H23 lung 94.1% and 85.5% | NCI-H226 lung 104% and 79.5% | NCI-H322M lung 95.6% and 108% | HOP-62 NSCLC 102% and 98% | NCI-H460 lung 98.1% and 79.5% | HOP-92 NSCLC 76% and 74.2% | NCI-H522 lung 87.9% and 81.8% | A549/ATCC NSCLC 95.9% and 46.9% | 786-0 renal 96.5% and 66.8% | COLO 205 colon 99.6% and 113%

O=C(Nc1ccc(Cl)cc1)c1cc2ccccc2cc1O
inactive: NCI-H226 lung 54.4% and 42.1% | NCI-H322M lung 17.1% and 19.6% | A549/ATCC NSCLC 68.2% and 26.4% | COLO 205 colon 91.4% and 70.4%
67.1% (inactive) and -31.9% (active): 786-0 renal
12.2% (inactive) and 4.22% (active): NCI-H23 lung
active: NCI-H460 lung 8.06% and -15.7% | HOP-92 NSCLC -9.86%
63.6% (inactive) and 5.51% (active): HOP-62 NSCLC
26.1% (inactive) and -32.3% (active): NCI-H522 lung
